Assay outcomes (PubChem)
Shown are actives, neighbours in structure and some others; about 7.6% of the full set was active somewhere.
HCV NS3h FP = hepatitis C NS3 helicase inhibition, primary screen; 16,000 compounds, 1.6% hits; NS3h Cy5-dT15 DNA binding, fluorescence polarization; AID 687043; inhibition, % at 100 µM;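 active = inhibition above the average over every tested compound plus 3 SD, cut at about 40% in these data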
Cy5 interf NS3h = counter-screen for HCV NS3 helicase inhibitors: fluorescence interference; Cy5-dT15 DNA with NS3h; actives lie on both sides; signal over control mean, under 1 quenches; fluorescence interference ratio at 100 µM; 16,000 compounds, 6% hits;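 active = compound fluorescence over control fluorescence at most 0.8, a quencher, or at least a set upper limit, an enhancer; inactive = ratio between 0.8 and the set upper limit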
Active calls of the source: *.

SMILES | HCV NS3h FP | Cy5 interf NS3h
CCOC(=O)CCc1c(C)nc2cc(-c3cccc(F)c3)[nH]n2c1=O | 7 | 1.1
C=CCN(CC=C)Cn1[nH]c(=O)ccc1=O | 15 | 0.75*
O=C1NC(=O)N(Cc2ccccc2)C(=O)/C1=C/c1cccs1 | 25 | 0.83
COc1ccc(/C=C/C(=O)NC(=S)Nc2ccccc2C)cc1OC | 4 | 1
O=C1NC2=Nc3ccccc3SC(c3ccccc3)=C2C(c2ccc(O)cc2)N1 (stereo not drawn) | 2 | 1
COc1ccccc1N1C(=O)CC(N2CCN(c3ncccn3)CC2)C1=O (stereo not drawn) | -1 | 1.1
O=C(CSc1ccccn1)OCC(=O)c1ccc(Br)cc1 | 4 | 0.64*
N/C(=N/OC(=O)c1ccc(Br)cc1)c1ccc([N+](=O)[O-])cc1 | 2 | 0.96
O=[N+]([O-])c1ccc(CSc2nnc(-c3cccc(F)c3)n2-c2ccccc2)cc1 | 4 | 0.79*
CCOC(=O)c1ccc(NC(=O)c2ccc(OCC(C)C)cc2)cc1 | -3 | 0.99
CCOc1cc(C2NC(=O)N(C)C(C)=C2C(=O)OCCc2ccccc2)ccc1O (stereo not drawn) | 7 | 0.95
Cc1ccc(COc2cc3oc(=O)c4c(c3cc2Cl)CCC4)cc1 | 0 | 1.2
C/C(=N/N=C1\NC(=O)C(CC(=O)Nc2ccc(C(=O)O)cc2)S1)c1ccc([N+](=O)[O-])cc1 (stereo not drawn) | 7 | 1.1
CCOC(=O)CNC(=O)c1ccc([N+](=O)[O-])cc1 | -14 | 0.97
Cc1ccc(/C=N\NC(=O)c2ccccc2C)cc1 | 11 | 0.79*
Cc1ccc(C(=O)Nc2ccc(I)cc2)cc1[N+](=O)[O-] | 14 | 1.1
COc1cc(/C=C2/SC(=S)NC2=O)ccc1OS(=O)(=O)c1ccccc1[N+](=O)[O-] | 5 | 1.3*
O=C(Cn1cnc([N+](=O)[O-])n1)Nc1ccc(F)cc1F | 6 | 0.76*
NC(=O)C(Cc1c[nH]c2ccccc12)NC(=O)OCc1ccccc1 (stereo not drawn) | 3 | 1.1
CCN1C(=O)/C(=C/c2cccc(OC(=O)c3ccccc3I)c2)SC1=S | 15 | 0.74*
CCOC(=O)c1ccc(N2NC(=O)/C(=C/c3cccc(OC)c3O)C2=O)cc1 | -2 | 0.85
COC(=O)c1ccccc1NC(=O)COc1ccc(Br)cc1 | 12 | 0.96
CCCOC(=O)c1ccc(NS(=O)(=O)c2c(C)cc(C)cc2C)cc1 | 18 | 1
Cc1nc2ccc(Br)cc2c(Cl)c1CCC(=O)O | -2 | 1
O=S(=O)(c1ccc2c(c1)Cc1cc(S(=O)(=O)n3cnc4ccccc43)ccc1-2)n1cnc2ccccc21 | 9 | 0.64*
SMILES | HCV NS3h FP | Cy5 interf NS3h
O=C(CC1SC(=O)NC1=O)Nc1ccc(C(=O)O)cc1 (stereo not drawn) | 18 | 1.1
CC12c3ccccc3C(c3ccccc31)C1C(=O)NNC(=O)C12 (stereo not drawn) | 11 | 0.66*
COc1ccc(N2C(=O)CC(SC(=NCc3ccccc3)Nc3ccc(F)cc3)C2=O)cc1 (stereo not drawn) | 16 | 1.1
COc1ccc(N(CC(=O)NCC(C)C)S(=O)(=O)c2ccc(C)cc2)cc1 | 4 | 1
COc1ccc(C2=N/C(=C/c3ccc([N+](=O)[O-])cc3)C(=O)N2c2ccc(O)cc2)cc1 | 16 | 0.79*
O=c1c2c(nc3cc(-c4cccs4)[nH]n13)CCC2 | 6 | 1
O=C(NCc1ccc(Cl)cc1)c1ccc(I)cc1 | 21 | 0.98
O=C(c1cc(Cl)ccc1Cl)N(Cc1ccccc1)c1ccccn1 | 8 | 0.62*
O=C(CSc1ncc(-c2ccccc2)[nH]1)Nc1ccc(F)cc1 | -2 | 0.78*
CNCCOc1cc(C)nc(-c2ccccc2)n1 | -7 | 1
Cc1ccc(C(=O)O/N=C(/N)c2ccc(Cl)cc2)cc1[N+](=O)[O-] | -2 | 0.96
COc1ccc(/C=C/c2[nH]c(=O)[nH]c(=O)c2[N+](=O)[O-])cc1[N+](=O)[O-] | 14 | 1
Cc1ccc(N2C(=O)CC(N3CCN(Cc4ccccc4)CC3)C2=O)cc1 (stereo not drawn) | -1 | 1
COc1ccc(C(=O)Nc2c(C)cc(C)cc2C)cc1[N+](=O)[O-] | 8 | 0.95
O=C(Nc1ccc(-c2cnc(-c3ccc(NC(=O)c4ccccc4)cc3)nc2)cc1)c1ccccc1 | 3 | 0.95
Cc1ccc(S(=O)(=O)Nc2ccccc2C(=O)Nc2cccc3c2C(=O)c2ccccc2C3=O)cc1 | 2 | 1.1
O=C(c1ccccc1O)N1N=C(c2ccc(Br)cc2)CC1(O)C(F)(F)F (stereo not drawn) | 5 | 0.92
O=C1C(=O)N(CCCn2ccnc2)C(c2ccccc2[N+](=O)[O-])C1=C(O)c1ccc(Cl)cc1 (stereo not drawn) | -3 | 1
COc1ccc(C2CC(C(F)(F)F)n3nc(C(=O)O)cc3N2)cc1OC (stereo not drawn) | -1 | 0.65*
Cc1cc(/C=N/Nc2ccc([N+](=O)[O-])cn2)c(C)n1-c1ccccc1F | -10 | 0.92
O=C(/C=C/c1ccccc1OCc1ccccc1)c1ccc(Br)cc1 | -2 | 1
Cc1ccc(C2CC(C(F)(F)F)n3nc(C(=O)N4CCN(c5ccc(F)cc5)CC4)c(Cl)c3N2)cc1 (stereo not drawn) | 10 | 0.49*
COc1ccc(C2=NN(c3nc(-c4ccc(F)cc4)cs3)C(c3ccc(OC)cc3)C2)cc1 (stereo not drawn) | 2 | 1
CC1CCN(c2cccc3c2C(=O)c2ccccc2C3=O)CC1 | 8 | 1
Cc1ccc(C(=O)NC(NC(=S)Nc2cccc3ccccc23)C(Cl)(Cl)Cl)cc1 (stereo not drawn) | 5 | 0.71*
SMILES | HCV NS3h FP | Cy5 interf NS3h
CC1(C)CC(=O)C(CCC#N)(CCC#N)C(=O)C1 | 2 | 0.95
COc1cccc(CN2CCN(S(C)(=O)=O)CC2)c1OC | 3 | 0.65*
CN1C(=O)C(=Cc2ccccc2OCc2ccc([N+](=O)[O-])cc2)C(=O)N(C)C1=O | 33 | 0.58*
CC1=NN(c2ccc(S(N)(=O)=O)cc2)C(=O)/C1=C\c1cccc(Br)c1 | 42* | 0.81
O=C(CC1S/C(=N/N=C2/CCCc3ccccc32)NC1=O)Nc1ccc(Cl)cc1Cl (stereo not drawn) | 19 | 0.98
CCOC(=O)N1CCN(C(=O)C(C)N2C(=O)c3ccccc3C2=O)CC1 (stereo not drawn) | -2 | 1
CN(C)c1ccc(NS(=O)(=O)c2ccc(F)cc2)cc1 | 7 | 0.97
Nc1nnc(-c2ccc(C(=O)O)cc2)s1 | 1 | 1.1
Cc1cc(Cl)ccc1OCC(=O)Nc1ccc(Br)cn1 | 12 | 0.76*
O=C(c1ccc(F)cc1)c1ccc(NS(=O)(=O)c2ccc(Cl)cc2)cc1 | -3 | 1.2*
COc1ccc2nc(SCC(=O)Nc3ccc(Cl)cc3)[nH]c2c1 | 13 | 1
CCOC(=O)C(C(=O)OCC)=C(CCN1C(=O)c2ccccc2C1=O)OC(=O)CCN1C(=O)c2ccccc2C1=O | 4 | 0.81
Cc1cc(Br)ccc1OCC(=O)O/N=C(/N)c1ccccn1 | 9 | 0.95
CCOc1ccc(N2C(=O)NC(=O)/C(=C\c3ccc(-c4ccc([N+](=O)[O-])cc4OC)o3)C2=O)cc1 | 22 | 1
Cc1cc(C)cc(N2C(=O)NC(=O)/C(=C\c3ccccc3C)C2=O)c1 | -11 | 1.1
COc1ccc(/C=N\n2cnnc2)cc1Br | -15 | 1
O=C(COc1ccc([N+](=O)[O-])cc1)Nc1ccc2oc(-c3ccccc3F)nc2c1 | 2 | 1
COC(=O)c1cc(Nc2nc3ccccc3nc2NS(=O)(=O)c2ccccc2)ccc1Cl | 21 | 0.69*
Cc1ccc(CNC(=O)C(=O)Nc2ccccc2F)cc1 | 18 | 1
CCc1ccc(OCC(=O)Nc2cccc(OC)c2)cc1 | 14 | 0.74*
COc1ccc(C(=O)/C=C/Nc2ccc(Cl)cc2[N+](=O)[O-])cc1OC | 0 | 0.22*
COc1cc(NC(=O)c2cccc([N+](=O)[O-])c2)ccc1NC(=O)c1ccco1 | -15 | 0.73*
